In PubChem BioAssay:

Each compound was assayed against Fibroblast growth factor 10 (Homo sapiens) (UniProt O15520) (assay: compounds binding fibroblast growth factor 10 – biochemical, small-molecule microarray, 635 nm fluorescence, primary screen (AID 1102)). Details: FGF10 binding, fluorescence 635 nm, higher = more signal.
Fibroblast growth factor 10 (Homo sapiens), sequence (O15520 whole entry, looked up): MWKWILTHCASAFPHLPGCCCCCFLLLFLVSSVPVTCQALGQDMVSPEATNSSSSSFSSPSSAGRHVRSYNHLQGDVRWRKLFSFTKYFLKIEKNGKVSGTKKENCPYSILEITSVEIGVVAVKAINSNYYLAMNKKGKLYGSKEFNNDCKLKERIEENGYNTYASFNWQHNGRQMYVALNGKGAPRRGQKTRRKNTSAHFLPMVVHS

Compound	composite z-score
CC1CC/C=C\[C@H]2OC34C=CCN(CCN5CCOCC5)C(=O)[C@H]3N(CCCO)C(=O)[C@@H]4C2C(=O)O1 (some centres undefined)	-0.188
COC(=O)C[C@H]1O[C@@]2(C[C@@H]1[Si](C)(C)C)C(=O)N(C)c1ccccc12	0.955
O=C1C2C=CC(C(O)c3cccs3)N(Nc3ccc([N+](=O)[O-])cc3)C2C(=O)N1c1ccccc1 (centres undefined)	0.534
Cc1ccc(S[C@]2(C(=O)NCc3ccccc3)CC(=O)N(Cc3ccccc3C(F)(F)F)[C@@H]2c2ccc(CO)cc2)cc1	-0.915
O=C1[C@H]2C=C(I)[C@H](C[C@@H]2c2ccccc2)[C@@]12CO2	0.0211
C=CC[C@@]12N=C(c3ccc(OCCCO)cc3)O[C@@H]1c1ccccc1N(CCC)C2=O	0.85
C=CCC(OC(C)=O)[C@@H]1[C@@H](N(Cc2cccc3ccccc23)C(=O)c2ccc(-c3ccccc3)cc2)c2cc(OCCCO)ccc2N1C(=O)Cc1ccc2ccccc2c1 (some centres undefined)	-0.179
CCOC(=O)C1=CC[C@@H](c2ccccc2)N(S(=O)(=O)c2ccc(C)cc2)[C@H]1c1ccccc1I	0.619
O=C1O[C@H](c2ccccc2)[C@H](c2ccccc2)N2[C@H]1[C@@H](C(=O)O)[C@]1(C(=O)Nc3ccc(C#CCCO)cc31)[C@H]2c1ccc(OCCO)cc1	1.12
COc1ccc(C(O)C2C=CC3C(=O)NC(=O)C3N2Nc2ccc(Cl)cc2Cl)c2ccccc12 (centres undefined)	0.0892
COCCCNC(=O)[C@@]1(CCC(=O)OC(C)(C)C)COC(c2ccc(OCCCO)cc2)=N1	0.693
NC(=O)N1C(=O)C2C(C1=O)C1C=C(CCCO)C2C(C2CC2)N1Cc1sc2ccccc2c1Cl (centres undefined)	1.15
C=CCOC(=O)[C@@H]1[C@H]2C(=O)O[C@H](c3ccccc3)[C@H](c3ccccc3)N2[C@H](c2ccc(OCCOC(=O)[C@H]3C[C@H]4C(=O)N[C@@H](CCCCN(C)C)C(=O)N4[C@H]3c3ccc(O)cc3)cc2)[C@@]12C(=O)Nc1ccc(I)cc12	0.88
CCCC=C(CCC)[C@@H](NC(=O)c1ccc(C(F)(F)F)cc1)c1ccc(C(F)(F)F)cc1	0.793
COc1cc(C(O)C2C=CC3C(=O)N(c4ccccc4)C(=O)C3N2Nc2ccccc2)cc(OC)c1OC (centres undefined)	1.25
CC(=O)OCC1C2CC[C@H]3C(OCc4ccc(F)cc4C(F)(F)F)OC[C@]4(C)[C@H]3C2=C(CN4C(=O)OC(C)(C)C)[C@H](C)C1COC(C)=O (some centres undefined)	0.398
COC(=O)[C@@]1(Cc2ccc(F)cc2)[C@H]2c3cc(C(=O)N4CCCC4)n(Cc4cc(F)cc5c4OCOC5)c3C[C@H]2CN1C(=O)c1ccccc1	0.762
C[C@@H]1ON(c2ccccc2)[C@H](c2ccccc2)[C@H]1C(=O)O	0.777
C=CCC(OC(C)=O)[C@@H]1[C@@H](N(Cc2cc3ccccc3o2)C(=O)Cc2ccc(OC)cc2)c2cc(OCCCO)ccc2N1C(=O)c1ccc2ccccc2n1 (some centres undefined)	0.116
COC(=O)[C@@]1(Cc2ccc(OC)cc2)[C@H]2c3cc(C(=O)N4CCCC4)n(Cc4c(CO)[nH]cc(C)c4=O)c3C[C@H]2CN1C(=O)c1ccccc1	0.404
COc1ccc(NN2C(C(O)c3ccc(I)cc3)C=CC3C(=O)N(C4CCCCC4)C(=O)C32)cc1 (centres undefined)	1.33
O=C1O[C@H](c2ccccc2)[C@H](c2ccccc2)N2[C@H]1[C@@H](C(=O)N1CCN(c3ncccn3)CC1)[C@]1(C(=O)Nc3ccc(C#CCCO)cc31)[C@H]2c1ccc(O)cc1	1.06
CC1CC/C=C\[C@H]2OC34C=CCN(c5ccc(Cl)cc5)C(=O)[C@H]3N(CCCCCCO)C(=O)[C@]4(C)C2C(=O)O1 (some centres undefined)	-0.533
O=C(NC1CC1)[C@@H]1c2ccccc2C(=O)N(Cc2cc(C(F)(F)F)cc(C(F)(F)F)c2)[C@H]1c1ccc(CO)cc1	0.105
COc1ccc([Si](C)(C)[C@@H]2[C@@H](CC(=O)N3Cc4ccccc4C[C@H]3CO)O[C@]3(C(=O)N(Cc4ccc(N5CCOC5=O)cc4)c4ccccc43)[C@H]2C)cc1	0.723
CN1C(=O)C2C(C1=O)C1C=C(CCCO)C2C(C2CC2)N1Cc1cccc(OC(F)(F)F)c1 (centres undefined)	-0.268
[N-]=[N+]=Nc1ccccc1[C@@H]1OC(c2ccc(OCCCO)cc2)=N[C@]1(Cc1ccccc1)C(=O)NCCN1CCOCC1	1.1
COC(=O)[C@@]1(Cc2ccccc2)N=C(c2ccc(OCCCO)cc2)O[C@H]1c1ccccc1CN=[N+]=[N-]	0.722
Cc1ccc(N2C(=O)c3ccccc3[C@](C)(C(=O)NCCCN(C)C)[C@@H]2c2ccc(CO)cc2)nc1	-0.47
